An excerpt weighted towards active compounds, which were near 9.3% of everything screened.
VACV mCherry inh: qHTS for Stage-Specific Inhibitors of Vaccinia Orthopoxvirus: mCherry Reporter Primary qHTS. Vaccinia virus mCherry reporter infection, fluorescence. Potency, µM (highest dose often 36.5 µM), most hits filed as inhibitors. 310,000 compounds, 0.63% hits. AID 720579, 2013; calls by dose curve; tested in A549 cells; further: nearly all actives have a fitted effect of over 35% in size
HCV inh: qHTS Assay for Inhibitors of Hepatitis C Virus (HCV); Huh7.5.1 HCVcc-Cre infection, luciferase reporter, 44 h; Potency, µM (titrated, usually from 41.8 µM), usual class: inhibitors; 340,000 compounds, 3.4% hits; AID 651820, 2012
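Whole-lifecycle infectious HCVcc-Cre system; cells 1,000/well, compound then virus (~0.5 moi) added 4 h after plating, 44 h culture. Luciferase read 15 sec following 15 min substrate incubation, room temp.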
FMDV inh: High Throughput Screening for Foot and Mouth Disease Virus Antivirals; FMDV antiviral cell-based qHTS; Potency, µM (top dose mostly 57.9 µM), actives largely listed as inhibitors; 410,000 compounds, 1.2% hits; calls by dose curve; tested in HEK293T cells; further: read-out not given here; nearly all actives have a fitted effect of over 45% in size
HCMV inh: qHTS Assay for inhibitors of the human cytomegalovirus (HCMV); HFF cells, HCMV-luciferase reporter, 72 h; active compounds read low; activity change, negative = inhibition, % at 57.5 µM; AID 1259415, 2018; 410,000 compounds, 4.5% hits; in the data active means activity change below about -60%; inconclusive means no clear call, values can overlap the other calls; inactive means above about -39%
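Inhibition of viral replication was scored as loss of reporter luminescence in HFFs infected with HCMV-luciferase (MOI 1 PFU/cell) for 72 h; compounds tested at 2 doses, normalized to buffer and Salinomycin controls.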
Vaccinia Venus: qHTS for Stage-Specific Inhibitors of Vaccinia Orthopoxvirus: Venus Reporter Primary qHTS | 330,000 compounds, 0.46% hits | Potency, µM (series often up to 36.5 µM), usual class: inhibitors | AID 720580, 2013 | Vaccinia virus Venus reporter expression, fluorescence; calls by dose curve; tested in A549 cells; further: nearly all actives have a fitted effect of over 30% in size
Sm TGR block: qHTS Assay for the Inhibitors of Schistosoma Mansoni Peroxiredoxins. purified TGR, DTNB reduction, TNB absorbance 405 nm. Potency, µM (highest dose often 114 µM), most hits filed as inhibitors. 360,000 compounds, 3% hits. AID 485364, 2010; further: nearly all actives have a fitted effect of over 60% in size
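First, TGR (20 nM dispensed) and NADPH were mixed with compound. Second, a 15 min room-temperature incubation followed. Third, further NADPH and then DTNB were added to start the reaction. Finally, TNB absorbance was monitored kinetically.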
Large screens that a line does not name were inactive. Unless noted, the call rests on the fitted dose curve; in most records, active means well fitted curve in the direction sought with a large enough effect; inconclusive means small, poorly fitted or top-dose-only effect, or another doubt; inactive means no such curve, though single readings can be large; an effect the other way counts as inactive or inconclusive.

COc1cccc(-c2nc(N3CCN(C)CC3)c3ccccc3n2)c1O	VACV mCherry inh 10µM, HCV inh inconclusive, Vaccinia Venus inconclusive
OCCN1CCN(c2nc(-c3ccccc3O)nc3ccccc23)CC1	VACV mCherry inh inconclusive, HCV inh 22µM, Vaccinia Venus inconclusive
O=C1c2cccc3cc([N+](=O)[O-])cc(c23)C(=O)N1CCN1CCCC1	VACV mCherry inh 0.32µM, HCV inh 1.1µM, HCMV inh -100, Vaccinia Venus inconclusive
COc1ccc(/C=C2\SC(=S)N(CCC(=O)Nc3ccc(O)cc3)C2=O)cc1	HCV inh inconclusive
O=C(CN1C(=O)/C(=C/c2ccc(C(F)(F)F)cc2)Sc2ccccc21)NCCCN1CCOCC1	HCV inh 11µM (no result: VACV mCherry inh, Vaccinia Venus)
COc1ccc(-c2nc(C#N)c(N3CCCCCC3)o2)cc1OC	HCV inh 10µM, HCMV inh inconclusive (no result: FMDV inh)
COc1ccc(/C=C2/SC(=S)N(CCCC(=O)Nc3ccc(O)cc3)C2=O)cc1OC	HCV inh inconclusive, HCMV inh -73 (no result: VACV mCherry inh, Vaccinia Venus)
CC(C)CCn1c(=O)c(C(=O)NCc2ccco2)c(O)c2ccccc21	HCV inh inconclusive
Cc1cc(C(=O)O)ccc1NCc1ccncc1	none
Cc1ccc(C(=O)N2NC(c3ccc(F)cc3)C3C(=O)N(c4ccc(C)cc4)C(=O)C32)cc1 (stereo unspecified)	none
Cc1ccc(Sc2ncccc2[N+](=O)[O-])cc1	VACV mCherry inh inconclusive
C[C@@H]1CN([C@H](C)CO)C(=O)c2cc(NC(=O)Nc3ccc(C(F)(F)F)cc3)ccc2O[C@H]1CN(C)S(=O)(=O)c1cccs1	HCV inh inconclusive, Vaccinia Venus inconclusive (no result: Sm TGR block)
Cc1ccc(CN2CCN(CC(=O)NCCCN3CCN(c4ccc(F)cc4)CC3)C2=O)cc1	HCV inh 8.9µM, FMDV inh inconclusive, HCMV inh inconclusive (no result: VACV mCherry inh, Vaccinia Venus)
Cc1cccc2c(=O)cc(CSc3ccccc3NC(=O)c3cccc(Br)c3)[nH]c12	none (no result: HCV inh)
Cc1cc2oc(=O)cc(CN3CCCCC3)c2cc1C(C)C	HCV inh inconclusive
O=C(CCCn1c(=O)[nH]c2cc(Cl)ccc2c1=O)NCCCN1CCN(c2ccc(F)cc2)CC1	HCV inh 7.9µM, FMDV inh inconclusive, HCMV inh -62 (no result: VACV mCherry inh, Vaccinia Venus)
CCCCc1cc(=O)oc2cc(OCC(=O)N[C@@H](Cc3ccccc3)C(=O)O)ccc12	none
O=C(CNc1ccc(Br)cc1)c1ccc(O)cc1	none
Cc1ccc(C(=O)CCNc2ccc(Br)cc2)o1	Sm TGR block inconclusive
Cc1nn(-c2ccccc2)c(-n2cccc2)c1C(=O)NCc1ccccc1Cl	FMDV inh inconclusive (no result: HCV inh)
Cc1ccc(NCCC(=O)c2ccc(Br)cc2)cc1	Sm TGR block 7.1µM
CCOc1ccc(-c2nc(C#N)c(N3CCN(C)CC3)o2)cc1	HCV inh inconclusive, HCMV inh -61
COc1cccc(NC(=O)C(Nc2ccccc2)c2ccccc2F)c1 (stereo unspecified)	HCMV inh -67 (no result: VACV mCherry inh, HCV inh, FMDV inh, Vaccinia Venus, Sm TGR block)
CCCc1cc(=O)oc2cc(OCC(=O)NC(Cc3ccc(Cl)cc3)C(=O)O)ccc12 (stereo unspecified)	HCV inh 0.5µM
Cc1ccc(NCC(=O)c2ccc(C)cc2)cc1	none (no result: VACV mCherry inh, Vaccinia Venus)
C[C@H](CO)N1C[C@H](C)[C@@H](CN(C)S(=O)(=O)c2ccc(F)cc2)Oc2ccc(NC(=O)Nc3ccccc3)cc2C1=O	none (no result: Sm TGR block)
CC(=O)N1CCC[C@@]2(CCN(c3ccccc3)C2)C1	none (no result: VACV mCherry inh, HCV inh, HCMV inh, Vaccinia Venus, Sm TGR block)
CCCCCn1c(=O)c(C(=O)Nc2ccccc2S(N)(=O)=O)c(O)c2ccccc21	HCV inh inconclusive, HCMV inh -101, Vaccinia Venus inconclusive
CCc1ccc(NCCC(=O)c2ccc(Br)cc2)cc1	Sm TGR block 13µM (no result: VACV mCherry inh, Vaccinia Venus)
COc1cccc(NCc2cc(=O)oc3cc(C)c(C(C)C)cc23)c1	HCV inh 10µM (no result: VACV mCherry inh, Vaccinia Venus)
COc1ccc(C2C=C(c3ccccc3)Nc3nc(NC(=O)/C=C/c4ccccc4OC)nn32)cc1 (stereo unspecified)	none (no result: HCV inh)
CC1CC(C)(C)NC(=S)N1CCC(=O)Nc1ccc2c(c1)OCCO2 (stereo unspecified)	VACV mCherry inh inconclusive, HCV inh inconclusive, FMDV inh inconclusive, Vaccinia Venus inconclusive
COc1ccc(CNC(=O)C2CCN(S(=O)(=O)c3cccc(C(F)(F)F)c3)CC2)cc1	none
Cc1cc(OCC(=O)Nc2ccc(CN3CCOCC3)cc2)c2c(C)cc(=O)oc2c1	none (no result: VACV mCherry inh, Vaccinia Venus)
CSc1ccccc1NS(=O)(=O)c1ccc2c(c1)OCCO2	none
COc1ccc(C(=O)c2ccc(Cl)c([N+](=O)[O-])c2)cc1	HCV inh inconclusive, FMDV inh inconclusive, HCMV inh -83, Sm TGR block inconclusive
CCC1CCCCN1CCCNC(=O)c1ccc2c(=O)n(Cc3ccc(OC)cc3)c(=O)[nH]c2c1 (stereo unspecified)	HCV inh 14µM (no result: VACV mCherry inh, Vaccinia Venus)
Oc1ccccc1N1CCN(c2nc(-c3cccs3)nc3ccccc23)CC1	HCV inh 11µM, HCMV inh inconclusive (no result: VACV mCherry inh, Vaccinia Venus)
Cc1ccccc1-n1c(SCC(=O)Nc2ccc3c(c2)OCO3)nnc1-c1ccccn1	HCV inh 22µM (no result: VACV mCherry inh, Vaccinia Venus)
Nc1cc2c3c(cccc3c1)C(=O)N(CCN1CCCC1)C2=O	VACV mCherry inh inconclusive, HCV inh 10µM, HCMV inh -96, Vaccinia Venus inconclusive
Oc1ccc(N2CCN(c3nc(-c4cccs4)nc4ccccc34)CC2)cc1	HCV inh inconclusive, HCMV inh inconclusive, Sm TGR block inconclusive
COCc1cc(C)nc(SCC(=O)Nc2ccc3c(c2)OCO3)c1C#N	HCV inh 11µM
COc1ccccc1CNC(=O)c1cc(-c2ccccc2)nn1CC1CC(c2cccnc2)=NO1 (stereo unspecified)	none (no result: Sm TGR block)
Cc1ccc(-n2nc(C)c(C(=O)NCCCN3CCN(c4ccc(F)cc4)CC3)c2-n2cccc2)cc1	VACV mCherry inh inconclusive, HCMV inh -70 (no result: HCV inh)
COc1ccc(N2CCN(CCCNC(=O)CN3CCN(Cc4ccccc4C)C3=O)CC2)cc1	HCV inh 11µM, HCMV inh inconclusive
CCc1noc(C)c1C(=O)NNC(=O)c1nn(C)c(=O)c2ccccc12	none (no result: VACV mCherry inh, Vaccinia Venus)
CC(=O)[C@@]1(O)CC[C@H]2[C@@H]3C=C(Cl)C4=CC(=O)[C@@H]5C[C@@H]5[C@]4(C)[C@H]3CC[C@@]21C	none (no result: HCV inh, HCMV inh, Sm TGR block)
O=C(Cc1ccc(N2CCNC2=O)cc1)N1CCCC(Nc2ccc(F)c(F)c2)C1 (stereo unspecified)	VACV mCherry inh inconclusive, HCV inh inconclusive, HCMV inh -61
C[C@H](CO)N1C[C@H](C)[C@@H](CN(C)S(=O)(=O)c2cccs2)Oc2ccc(NC(=O)Nc3ccccc3)cc2C1=O	HCMV inh -65 (no result: Sm TGR block)
COCCn1c(=O)[nH]c2cc(C(=O)NCCCN3CCN(c4ccc(F)cc4)CC3)ccc2c1=O	HCV inh 10µM, FMDV inh inconclusive (no result: VACV mCherry inh, Vaccinia Venus)
Cc1cccc(C(=O)CC(=O)c2cc(Cl)ccc2O)c1	HCV inh inconclusive (no result: VACV mCherry inh, HCMV inh, Vaccinia Venus)
NC(=O)C1CCCNC1 (stereo unspecified)	Sm TGR block 28µM
CSc1ccccc1NC(=O)CCS(=O)(=O)c1nc(-c2ccc3c(c2)OCO3)cc(C(F)(F)F)n1	FMDV inh inconclusive (no result: HCV inh)
COc1ccc(C(=O)Nc2nc3n(n2)C(c2ccccc2)C=C(c2ccccc2)N3)cc1 (stereo unspecified)	Sm TGR block 3.2µM (no result: HCV inh)
Cc1ccc(OC(=O)c2ccc(Cl)c([N+](=O)[O-])c2)cn1	HCV inh inconclusive, Sm TGR block 50µM (no result: VACV mCherry inh, Vaccinia Venus)
